CYP2C9 act – human CYP2C9 activators, primary screen, biochemical, luminescence. recombinant CYP2C9, luciferin-H conversion; hits give high values; factor 1 = untreated enzyme, 0 = blocked. activation factor at 5 µM. 96,000 compounds, 1.4% hits;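 active = activation factor of 2 or more for CYP2C9 at a 5 µM dose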
CYP2C9 inh – blockers of cytochrome P450 2C9 activity – biochemical, luminescence, ADME assay, primary screen | P11712 | inhibition, % at 5 µM | 96,000 compounds, 20% hits | CYP2C9 Supersomes, luciferin-H conversion;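 active = blocking of liver enzyme CYP2C9 beyond about 50% at 5 µM, limit read from the data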
CYP2C19 activ – human CYP2C19 activators, primary screen, biochemical, luminescence; Cytochrome P450 2C19 (Homo sapiens), P33261; 96,000 tested, under 10 active; AID 1025, 2008; recombinant CYP2C19, luciferin-H EGE luminescence; hits give high values; 0 = fully inhibited enzyme, 1 = untreated enzyme; activation factor at 5 µM;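 active = activation factor of at least 2 at 5 µM in the primary screen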
Target sequence (P33261 whole entry, looked up): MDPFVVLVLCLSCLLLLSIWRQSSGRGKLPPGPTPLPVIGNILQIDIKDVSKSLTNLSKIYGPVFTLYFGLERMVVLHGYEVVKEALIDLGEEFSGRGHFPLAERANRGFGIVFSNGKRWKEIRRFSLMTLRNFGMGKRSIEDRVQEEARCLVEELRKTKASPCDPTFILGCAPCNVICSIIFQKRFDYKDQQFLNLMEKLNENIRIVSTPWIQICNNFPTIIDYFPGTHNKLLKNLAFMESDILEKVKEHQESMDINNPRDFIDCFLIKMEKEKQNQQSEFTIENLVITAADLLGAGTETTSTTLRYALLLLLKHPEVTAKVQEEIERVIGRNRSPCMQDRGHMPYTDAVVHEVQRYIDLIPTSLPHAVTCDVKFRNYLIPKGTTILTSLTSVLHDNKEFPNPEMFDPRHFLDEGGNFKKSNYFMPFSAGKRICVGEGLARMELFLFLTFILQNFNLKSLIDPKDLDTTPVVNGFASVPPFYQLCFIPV
CYP2C19 inh – blockers of cytochrome P450 2C19 activity – biochemical, luminescence, ADME assay, primary screen | inhibition, % at 5 µM | CYP2C19 Supersomes, luciferin-H EGE luminescence, 30 min | P33261 | 96,000 compounds, 21% hits;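 active = CYP2C19 inhibition above a set limit at 5 µM in the primary screen, cut at about 50% in these data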
Measles CPE – compounds protecting cells from measles virus cytopathic effect, primary screen, measles RdRp inhibitor project, single point, MLSMR library, absorbance. 140,000 compounds, 1.5% hits. protection (pct of control), % at 4 µM. Measles virus-infected cells, CPE protection; in the data active = protection mostly above about 24%, no sharp cut-off; inactive = mostly below about 26%
Of the large screens only hits and unclear results are named; the others gave an inactive call. This is a sample that favours compounds with a hit; in the whole collection about 22% have one here.

COc1ccc(-c2csc3ncnc(Oc4cccc5ccc(C)nc45)c23)cc1	none (no result: CYP2C9 act, CYP2C9 inh, CYP2C19 activ, CYP2C19 inh)
N#Cc1ccc(-c2ccc(OCC(=O)NCC(=O)Nc3ccc(F)c(F)c3F)cc2)cc1	none (no result: CYP2C9 act, CYP2C9 inh, CYP2C19 activ, CYP2C19 inh)
COc1cc(OC)cc(C(=O)N[C@H](C(=O)OCC(=O)c2ccc3c(c2)NC(=O)CO3)C(C)C)c1	Measles CPE 31.9
COc1cc(CC(=O)Nc2nccs2)cc(OC)c1OC	CYP2C19 inh 80
O=C(CCC(=O)N(CC(=O)NC1CCCC1)Cc1ccc2c(c1)OCO2)Nc1ccccn1	CYP2C9 inh 89
O=C(Cn1nnc(-c2ccccc2NC(=O)c2ccco2)n1)NC1CCCCC1	CYP2C9 inh 64
CN(C)C(=O)CSc1nnc(CCNC(=O)OC(C)(C)C)o1	none
CC(Oc1ccc(-c2ccccc2)c(F)c1)c1ccn(S(=O)(=O)c2ccc(Br)cc2)n1 (centres undefined)	CYP2C9 inh 71.3, CYP2C19 inh 58.5
COc1ccccc1C(=O)NC(C)c1nc2ccccc2[nH]1 (centres undefined)	CYP2C9 inh 55, CYP2C19 inh 56
Cc1cc(OCCCn2ccnc2)cc(C)c1Cl	CYP2C9 inh 97, CYP2C19 inh 100
CCCCN(C)C(=O)c1cc2cc3ccc(OC)cc3nc2s1	CYP2C9 inh 53, CYP2C19 inh 56
COc1ccc(OC)c2sc(NC(=O)C(C)C)nc12	CYP2C9 inh 69.8
Cc1ccc(Nc2nc(N)nc(CN3CCN(C(=O)c4ccco4)CC3)n2)cc1Cl	CYP2C9 inh 85, CYP2C19 inh 78
CC(NC(N)=O)C(=O)OCc1ccc(Cl)cc1Cl (centres undefined)	none
COc1cccc(NC(=O)CSc2nc3c(c(-c4ccco4)c2C#N)CCCC3)c1	CYP2C9 inh 53
O=C(CSc1ncnc2c1oc1ccccc12)NCc1ccco1	CYP2C9 inh 59.8
COc1ccccc1NC(=O)c1nnn(CC(=O)Nc2ccccc2)c1N	none (no result: CYP2C9 act, CYP2C9 inh, CYP2C19 activ, CYP2C19 inh)
COc1ccc(OC(=O)c2ccc3nsnc3c2)cc1	none
COc1ccccc1CNC(=O)c1ccc(S(=O)(=O)N(C)C)cc1	CYP2C19 inh 73
Cc1cc(CCN2CCC(=O)NC2=S)ccc1OC(C)C	CYP2C19 inh 80
O=c1c2ccccc2oc2nc(-c3ccco3)n(Cc3ccccc3)c(=O)c12	none
COc1ccccc1NC(=O)C1=C(C)Nc2ncnn2C1c1ccccc1C (centres undefined)	none
Cc1nn(CC(=O)NCc2cccnc2)c(=O)c2ccccc12	none
O=C(O)CCCNS(=O)(=O)c1ccc(NCc2ccccc2)c(C(=O)O)c1	none
CCOC(=S)SCC(=O)N1CCc2ccccc2C1C1C(=O)CCCC1=O (centres undefined)	none (no result: CYP2C9 act, CYP2C9 inh, CYP2C19 activ, CYP2C19 inh)
COc1ccc(NC(=O)c2cccnc2C(=O)O)c(OC)c1	none
COc1ccc(C(=O)Cc2ccc(OC)c(OC)c2)c(OC)c1	CYP2C19 inh 99, Measles CPE 61
CC(=O)N(Cc1cc2cc(C)c(C)cc2n2nnnc12)CC1COCCO1 (centres undefined)	none (no result: Measles CPE)
CCCc1nnc(NC(=O)c2ccncc2)s1	CYP2C9 inh 80
COc1ccc(N2CCN(CC(=O)Nc3ccc(-n4cnnn4)cc3)CC2)cc1	none (no result: CYP2C9 act, CYP2C9 inh, CYP2C19 activ, CYP2C19 inh)
CCCCN(Cc1ccccc1)S(=O)(=O)c1ccc2[nH]c(=O)oc2c1	CYP2C19 inh 75.6
CCOC(=O)c1ccc(NS(=O)(=O)N2CCCCCC2)cc1	CYP2C9 inh 68
Cc1cccc(C(=O)c2c[nH]cc2-c2ccccc2)c1	none (no result: CYP2C9 act, CYP2C9 inh, CYP2C19 activ, CYP2C19 inh)
COc1ccccc1CNC(=O)COc1ccccc1OC	CYP2C9 act 3.4, CYP2C19 inh 97
Cn1c(SCc2nc(-c3ccc(Cl)cc3)no2)nnc1-c1ccccc1	none
COc1cccc(NC(=O)N2CCN(c3ccc(C(F)(F)F)cn3)CC2)c1	none
C#CCN(C(=O)Nc1ccccc1)c1ccccc1	none (no result: CYP2C9 act, CYP2C9 inh, CYP2C19 activ, CYP2C19 inh)
Cc1ccc(S(=O)(=O)N2CCN(C(=O)CSc3nnc(-c4ccco4)o3)CC2)cc1	CYP2C9 inh 73.3, CYP2C19 inh 76.2
Cc1nn(C)c(C(=O)NC2C3CC4CC(C3)CC2C4)c1Cl (centres undefined)	none (no result: CYP2C9 act, CYP2C9 inh, CYP2C19 activ, CYP2C19 inh)
CCOC(=O)C1CCN(CC(=O)Nc2c(C(=O)OC)[nH]c3cccc(Cl)c23)CC1	none
CCn1c2ccccc2c2nnc(SCCCn3c(=O)[nH]c4ccccc43)nc21	CYP2C9 inh 87.5, CYP2C19 inh 78.3
Cc1nn(C(=O)N2CCCCC2)c(C)c1CN1C(=O)c2ccccc2C1=O	CYP2C9 inh 61, CYP2C19 inh 69
c1ccc2c(c1)nc(N1CCOCC1)c1c3ccccc3[nH]c21	none
O=C(N/N=C1/CC2C=CCC12)c1ccco1 (centres undefined)	none (no result: CYP2C9 act, CYP2C9 inh, CYP2C19 activ, CYP2C19 inh)
O=C(CCCc1ccccc1)N1CCc2ccccc21	CYP2C9 inh 59, CYP2C19 inh 78
O=S(=O)(NC1c2cccc3cccc(c23)C1N1CCNCC1)c1ccccc1 (centres undefined)	CYP2C19 inh 56
CCCCOC(=O)CSc1nnc(N)s1	CYP2C19 inh 52
CC(=O)Nc1ccc(S(=O)(=O)N(C)CC(=O)Nc2ccccc2N2CCOCC2)cc1	none
O=C(Nc1c(Cl)cc(Cl)cc1-c1nc2ccccc2s1)c1ccc(Br)o1	CYP2C9 inh 55.3
COc1ccccc1C(=O)Nc1cccc(SC)c1	none (no result: CYP2C9 act, CYP2C9 inh, CYP2C19 activ, CYP2C19 inh)
CC(NC(=S)Nc1ccccc1Cl)C(c1cccs1)N1CCCC1 (centres undefined)	none (no result: CYP2C9 act, CYP2C9 inh, CYP2C19 activ, CYP2C19 inh)
CSCCC(NC(=O)c1cccc([N+](=O)[O-])c1)C(=O)O (centres undefined)	none (no result: CYP2C9 act, CYP2C9 inh, CYP2C19 activ, CYP2C19 inh)
O=C(COC(=O)CC12CC3CC(CC(C3)C1)C2)Nc1ncc(Cl)cc1Cl	CYP2C9 inh 66, CYP2C19 inh 89
COc1cccc(Cn2nnc(C(=O)Nc3cc(C)ccc3OC)c2N)c1	none
O=C1CC(c2ccccc2)Sc2ccccc2N1 (centres undefined)	none
CCCn1c(SCC(=O)N2CCCc3ccccc32)nc2c1c(=O)n(C)c(=O)n2C	CYP2C9 inh 79 (no result: Measles CPE)
CCCNC(=O)c1ccccc1NS(=O)(=O)c1ccc(OC)c(OC)c1	none (no result: CYP2C9 act, CYP2C9 inh, CYP2C19 activ, CYP2C19 inh)
